# From PubChem
# G9a block: qHTS Assay for Inhibitors of Histone Lysine Methyltransferase G9a; hit rate 8.8% among 350,000; G9a H3K9 monomethylation, AlphaScreen, 2 h; Histone-lysine N-methyltransferase EHMT2 (Homo sapiens), Q96KQ7; Potency, µM (series often up to 102 µM), for inactives: at the highest dose activity, negative = inhibition, actives largely listed as inhibitors; note: potency is the fitted concentration of half-maximal effect; nearly all actives have a fitted effect of over 75% in size
# Target sequence (Q96KQ7 913-1193 limits assumed): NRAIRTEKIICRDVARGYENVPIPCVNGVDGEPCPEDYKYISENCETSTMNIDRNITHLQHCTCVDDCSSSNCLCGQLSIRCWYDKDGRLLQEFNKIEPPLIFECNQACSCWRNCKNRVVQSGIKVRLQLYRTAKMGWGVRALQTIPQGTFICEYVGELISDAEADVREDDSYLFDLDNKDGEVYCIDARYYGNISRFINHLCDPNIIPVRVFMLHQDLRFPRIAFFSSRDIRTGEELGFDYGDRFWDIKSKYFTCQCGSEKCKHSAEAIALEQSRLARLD
#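 Signal arises when biotinylated H3K9 peptide, once monomethylated, bridges streptavidin donor and antibody-captured acceptor beads. Enzyme at 20 nM was preincubated 15 min with test compounds; peptide 500 nM and SAM 20 uM then reacted for 2 h.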
# Tau fibril ThT: qHTS for Inhibitors of Tau Fibril Formation, Thioflavin T Binding | Potency, µM (top dose mostly 57.4 µM), inactives show at the top dose activity, negative = inhibition, actives largely listed as inhibitors | Microtubule-associated protein tau (Homo sapiens), P10636 | recombinant tau K18 P301L, heparin-induced fibrillization, ThT fluorescence | hit rate 2.1% among 270,000 | AID 1460, 2008; note: potency is the fitted concentration of half-maximal effect; nearly all actives have a fitted effect of over 55% in size
# Target sequence (P10636 561-689 P618L limits assumed): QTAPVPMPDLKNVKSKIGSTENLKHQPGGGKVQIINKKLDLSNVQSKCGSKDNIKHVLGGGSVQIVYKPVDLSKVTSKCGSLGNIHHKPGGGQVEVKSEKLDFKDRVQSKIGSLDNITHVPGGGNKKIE
#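 Fibril formation assay: tau K18 P301L at 15 uM with trace Alexa 594 label, heparin inducer 20 uM, pH 7 sodium acetate buffer, 37 C for 6 hr; endpoint ThT signal.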
# Tau FP inhib: qHTS for Inhibitors of Tau Fibril Formation, Fluorescence Polarization; Potency, µM (series often up to 57.7 µM), without a hit: at the top dose activity, negative = inhibition, usual class: inhibitors; hit rate 0.39% among 280,000; Microtubule-associated protein tau (Homo sapiens), P10636; K18 P301L tau heparin fibrillization, Alexa594 FP, 6 h; note: potency is the fitted concentration of half-maximal effect; nearly all actives have a fitted effect of over 55% in size
#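 Human tau K18 […] P301L fragment, 15 uM unlabeled plus 0.24 uM Alexa 594-labeled tau (final), with compound and 20 uM heparin in 100 mM sodium acetate pH 7; 6 hr at 37 C, then Alexa 594 FP read.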
# Sfp inh: qHTS Assay for Inhibitors of Bacillus subtilis Sfp phosphopantetheinyl transferase (PPTase) | 4'-phosphopantetheinyl transferase ffp (Bacillus subtilis), Q9F4F7 | Biochemical Sfp PPTase activity, qHTS | Potency, µM, without a hit: largest response in the series, negative = inhibition, most hits filed as inhibitors | hit rate 3.5% among 310,000 | AID 1490, 2009;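 note: the enzyme is Sfp with the accession as filed and its product quenches rhodamine fluorescence; potency is the fitted concentration of half-maximal effect; 0% = enzyme reaction without inhibitor and -100% = no enzyme wells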
#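 Fluorescence-quenching assay: 15 nM Sfp-PPTase preincubated 15 min at room temperature with compound, then 5 uM rhodamine-CoA and 12.5 uM BHQ-2-labelled YbbR peptide added. Fluorescence (ex 525/em 598 nm) read at start and after 30 min; difference gives rate.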
# Coupling enz: qHTS Assay for Inhibitors of Fructose-1,6-bisphosphate Aldolase from Giardia Lamblia: Coupling assay counterscreen; coupling enzyme system counterscreen, AmpLite Red fluorescence; hit rate 0.67% among 290,000; AID 2472, 2010; activity change, negative = inhibition, % at 58.2 µM, hits read low; in the data active = activity change below about -30%
#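 Fluorescence at 525 nm excitation and 598 nm emission measured inhibition of the coupled detection system without aldolase. Compounds (at 57.5 uM final) were preincubated 10 min at room temperature with coupling enzyme reagent before a 20 min substrate/AmpLite Red step.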
# Tau fluor counter: Counterscreen qHTS for Inhibitors of Tau Fibril Formation, Fluorescence Polarization | tau K18 P301L Alexa594 fluorescence, heparin fibrillization | Potency, µM (titrated, usually from 57.7 µM), for inactives: at the highest dose activity change, negative = decrease | hit rate 0.93% among 280,000; note: potency is the fitted concentration of half-maximal effect; nearly all actives have a fitted effect of over 55% in size
#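 Human tau K18 P301L (15 uM unlabeled, 0.24 uM Alexa 594-labeled) in 100 mM sodium acetate pH 7 with 20 uM heparin, 6 hr at 37 C. ThT 30 uM added, 1 hr ambient; Alexa 594 FP and total fluorescence read at 555/632 nm.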
# The depositor's hits bear a star; ? = inconclusive; . = no result given; [ ] = dose if it differs, or a comment. Rows were chosen to be rich in hits. Some 11% of all compounds tested hit in one or more screens of this group. Unless noted, calls come from the whole dose curve; as a rule, active = well fitted curve in the direction sought with a large enough effect; inconclusive = small, poorly fitted or top-dose-only effect, or another doubt; inactive = no such curve, though single readings can be large; an effect the other way counts as inactive or inconclusive. Unless noted, % is set by controls: 0 for no effect and ±100 for the full control effect.
SMILES,G9a block,Tau fibril ThT,Tau FP inhib,Sfp inh,Coupling enz,Tau fluor counter
COc1ccc(OC)c(C(=O)CSc2nnc(Cc3cccs3)n2C)c1,-16%[59 µM],-1%,0%,45µM*,-12,2%
COc1cc2c(cc1NC(=O)CCCN1C(=O)CCC1=O)oc1ccccc12,3%[12.7 µM],-8%,0%,-5%,-1,-12%
Cc1ccc(OCC(=O)OC(C)C(=O)NC2CCCCC2C)cc1C (centres undefined),2%[12.7 µM],.,.,.,.,.
COc1ccccc1N1CCN(C2CCN(C(=O)c3cc(OC)c(OC)c(OC)c3)CC2)CC1,-46%[2.33 µM],-3%,10%,-27%,7,1%
Cc1ccc(C(C)C)c(OCC(O)CN2CCOCC2)c1 (centres undefined),2%,-1%,-8%,-13%,-1,-3%
COc1ccc(CNC(=O)CN(c2cc(C(F)(F)F)ccc2Cl)S(C)(=O)=O)cc1,-10%[59 µM],-3%,-12%,.,.,-22%
CSc1ccccc1OCc1cc(C(=O)NCCN2CCCc3ccccc32)no1,?,.,.,-3%,-5,.
N#Cc1cc2c([nH]c1=S)CCCCCC2,?,?,-15%,10µM*,11,-13%
O=C(O)c1ccc(S(=O)(=O)N2CCCC2)cc1,-2%,.,.,4%,-3,.
Cc1cccc(NCc2cc(Cl)cc(Cl)c2O)n1,-51%[59 µM],-3%,1%,-2%,2,-9%
C#CCN1C(=O)S/C(=C/C=C/c2ccc(N(C)C)cc2)C1=O,8.9µM*,1.6µM*,?,-11%,-4,20%
CCc1nc(N2CCOCC2)c(C#N)c2c1CCCC2,16%[59 µM],-12%,1%,9%,8,-4%
COc1cc(-c2cc(OC)c3c(C)oc(C)c3c(=O)c2)ccc1O,45µM*,?,10%,?,1,?
O=C(NCc1n[nH]c(=S)n1-c1ccc(F)cc1)c1ccc(S(=O)(=O)N2CCCCC2)cc1,2.5µM*,.,.,2%,4,.
Cc1sc2nc(CSc3ccc([N+](=O)[O-])c(C(F)(F)F)c3)[nH]c(=O)c2c1C,?,9%,1%,56µM*,1,8%
CCCCOc1ccccc1C(=O)N(Cc1cccc(F)c1)C1CCS(=O)(=O)C1 (centres undefined),4%[59 µM],2%,-5%,.,.,-8%
Cc1sc(NC(=O)c2cc(-c3ccccc3)nc3ccccc23)c(C(N)=O)c1C,15%[59 µM],?,?,-12%,0,?
CCOc1cccc2sc(N(CCCN(C)C)C(=O)c3ccc(S(=O)(=O)N(C)c4ccccc4)cc3)nc12,56µM*,?,-2%,?,1,-19%
CCOC(=O)c1c(/N=C/c2cc(C)ccc2O)sc2c1CCN(C)C2,?,-3%,2%,1%,0,-6%
CCC(=S)/C=C1\Sc2ccc3ccccc3c2N1CCCS(=O)(=O)O,?,?,-16%,35µM*,-2,-7%
COc1cc(C(C2=C(O)CC(C)(C)CC2=O)C2C(=O)CC(C)(C)CC2=O)cc(OC)c1OC (centres undefined),?,?,?,50µM*,0,-25%
O=C(NCC(c1cccs1)N1CCOCC1)c1ccccc1NS(=O)(=O)c1ccc(Cl)cc1 (centres undefined),71µM*,-7%,3%,17%,2,-20%
CCC(C)(C)C(=O)Nc1ncc(S(=O)(=O)c2ccc([N+](=O)[O-])cc2)s1,50µM*,-10%,?,-6%,1,?
COc1cc2[nH]c3c(=O)n(CCN(C(C)C)C(C)C)cnc3c2cc1OC,79µM*,-15%,-2%,-19%,-45*,-15%
COc1cccc(CN(C(=O)/C=C/c2ccco2)C2CCS(=O)(=O)C2)c1 (centres undefined),18µM*,.,.,25µM*,0,.
SMILES,G9a block,Tau fibril ThT,Tau FP inhib,Sfp inh,Coupling enz,Tau fluor counter
CCc1c2c(nc3ccc4c(c13)OCCO4)-c1nc3ccccc3c(=O)n1C2,.,.,.,-6%,-4,.
COc1cc2c(cc1OC)C1(CCCC1)CNC2c1ccc([N+](=O)[O-])cc1 (centres undefined),35µM*,-12%,9%,5%,0,-18%
COCCNC(=O)CSc1nc2cc3c(cc2c(=O)n1Cc1ccc(C(=O)NCCc2ccc(OC)c(OC)c2)cc1)OCO3,4%[59 µM],?,9%,.,.,?
CCN(CC)S(=O)(=O)c1ccc(NC(=O)Cn2ncc3c([nH]c4ccccc43)c2=O)cc1,9%[59 µM],17%,?,.,.,-21%
CC(=O)N1CCC2(CC1)CN(C(c1ccccc1)c1ccccc1)C2,-3%[12.7 µM],.,.,0%,0,.
COc1ccc(-c2csc3nc(-c4cccnc4)nc(N4CCC(C(N)=O)CC4)c23)cc1OC,?,?,-6%,-32%,0,-5%
Cc1cc(C)n2c(Nc3ccc4c(c3)OCCO4)c(-c3ccco3)nc2n1,50µM*,?,5%,-17%,0,-25%
Cc1nc(N2CCCC2)ncc1C(=O)NCc1cccc(Cl)c1,15%[59 µM],-7%,-2%,.,.,-3%
O=C(CN1CCCCCC1)N/N=C/c1ccc(Cl)c(Cl)c1,13µM*,13%,1%,-23%,2,8%
CC(C)(C)C1CCc2c(sc(NC(=O)c3ccncc3)c2C(=O)Nc2ccccc2Cl)C1 (centres undefined),2.2µM*,-1%,4%,.,.,-9%
Cc1c(NC(=O)/C(C#N)=C/c2ccc(-c3ccc(Cl)c(Cl)c3)o2)c(=O)n(-c2ccccc2)n1C,?,16µM*,8%,21%,1,-17%
COc1ccc(S(=O)(=O)n2cnc3ccccc32)cc1OC,71µM*,.,.,7%,-1,.
CCc1c(O)nc(SCC(=O)Nc2nc3ccccc3s2)n(C2CCCCC2)c1=O,?,.,8%,-7%,6,?
CCOc1ccccc1NC(=O)Nc1nnc(N(C)Cc2ccccc2)s1,?,-2%,5%,.,.,-3%
